According to PubChem BioAssay (Tox21):
Records with an inconclusive call do not appear. Activity calls are given as the source filed them. Unless noted, the call rests on the fitted dose curve; in most records, active means well fitted curve in the direction sought with a large enough effect in the repeat runs; inconclusive means weak or mixed curves; inactive means no such curve, though single readings can be large; an effect the other way counts as inactive or inconclusive.

Key:
[1] = qHTS assay to identify small molecule agonists of the NFkB signaling pathway (AID 1159509; active means well fitted curve in the direction sought with a large enough effect in the signal ratio in the repeat runs, not every such curve was filed as active; the % refers to the signal ratio; further: series mostly up to about 61 µM)
Outline: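 NFkB-bla ME-180 cells with a beta-lactamase reporter under an NF-kB response element were plated overnight, treated with compounds in DMSO for 5 hr at 37 C, then loaded with FRET substrate for 1.5 hr at room temperature.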

[2] = qHTS assay to identify small molecule agonists of the NFkB signaling pathway - cell viability counter screen (AID 1159515; calls by dose curve; further: series mostly up to about 61 µM; nearly all actives have a fitted effect of over 55% in size)
Outline: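 5 hr compound treatment of NFkB-bla ME-180 cells (2,000/well, seeded overnight beforehand), followed by reporter substrate for 1.5 hr. CellTiter-Glo added afterward; luminescence after 30 min RT.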

[3] = qHTS assay to identify small molecule agonists of the endoplasmic reticulum stress response signaling pathway (AID 1159516; active means well fitted activation curve with a large enough effect in the signal ratio in the repeat runs, not every such curve was filed as active; the % refers to the signal ratio)
Outline: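 Reporter HeLa cells (ESRE-beta-lactamase) underwent 5 hr compound incubation at 37 C and 5% CO2 in quantitative HTS format. Detection followed 2 hr of FRET substrate loading at room temperature.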

[4] = qHTS assay to identify small molecule agonists of the endoplasmic reticulum stress response signaling pathway - cell viability counter screen (AID 1159517; calls by dose curve;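 further: HeLa cells carrying an ER stress response element beta-lactamase reporter; series mostly up to about 61 µM; nearly all actives have a fitted effect of over 50% in size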)
Outline: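 Luminescence readout: CellTiter-Glo, 30 min RT, same wells as the ESRE-bla reporter read. HeLa ESRE-bla, 1,500 cells/well, o/n 37 C; cpd 5 hr 37 C/5% CO2.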

[5] = qHTS assay to identify small molecule antagonists of the retinoid-related orphan receptor gamma (ROR-gamma) signaling pathway - cell viability counter screen (AID 1159520); further: nearly all actives have a fitted effect of over 50% in size
Outline: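 Tet-on ROR gamma CHO cells (1,000/well) were plated 4 hr, given compounds in DMSO for 2 hr at 37 C, then induced with 1 uM final doxycycline for 16 hr. Viability was read as ATP by CellTiter-Glo luminescence after 30 min.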

[6] = molecular target: Nuclear receptor ROR-gamma (Homo sapiens) (UniProt P51449); test: qHTS assay to identify small molecule antagonists of the retinoid-related orphan receptor gamma (ROR-gamma) signaling pathway (AID 1159521;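 further: CHO cells with doxycycline inducible ROR-gamma driving an RORE luciferase reporter; top concentration of the series differs between compounds; nearly all actives have a fitted effect of over 50% in size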)
Outline: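 Test compounds were applied to Tet-on RORγ CHO cells 2 h ahead of doxycycline hyclate (1 uM final). Luciferase reporter activity was quantified by luminescence after 16 h at 37 C and 5% CO2.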

[7] = qHTS assay to identify small molecule agonists of the AP-1 signaling pathway - cell viability counter screen (AID 1159525; calls by dose curve; further: nearly all actives have a fitted effect of over 55% in size)
Outline: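 ME-180 AP-1-bla, 2500 cells/well, Opti-MEM + 0.5% dialyzed FBS; overnight 37 °C; cpd 15-pt titration, 5 h 37 °C; CellTiter-Glo 30 min RT; luminescence read; normalised to TOAB and DMSO controls.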

[8] = qHTS assay to identify small molecule agonists of the AP-1 signaling pathway (AID 1159526; calls by dose curve)
[9] = molecular target: Retinoic acid receptor RXR-alpha (Homo sapiens) (UniProt P19793); test: qHTS assay to identify small molecule agonists of the RXR signaling pathway (AID 1159527; calls by dose curve; further: nearly all actives have a fitted effect of over 35% in size)
Outline: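 Using 9-cis retinoic acid as the reference agonist, chemicals were tested in HEK 293T cells […] for 16 hr; substrate loading lasted 2 hr at room temperature.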

[10] = qHTS assay to identify small molecule agonists of the RXR signaling pathway - cell viability counter screen (AID 1159529); further: series mostly up to about 77 µM; nearly all actives have a fitted effect of over 50% in size
Outline: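 Compounds dissolved in DMSO were pinned onto HEK 293T cells carrying a beta-lactamase reporter under RXR-alpha control and incubated 16 hr. Cytotoxicity was then quantified by CellTiter-Glo luminescence.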

[11] = qHTS assay to identify small molecule antagonists of the retinoid acid receptor (RAR) signaling pathway - cell viability counter screen (AID 1159551); further: nearly all actives have a fitted effect of over 35% in size
Outline: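 Seed C3RL4 cells; next day add compound, then retinol to 1 uM final; incubate 6 h at 37 C; add CellTiter-Glo; read luminescence after 30 min at RT.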

[12] = qHTS assay to identify small molecule antagonists of the retinoic acid receptor (RAR) signaling pathway (AID 1159552; further: nearly all actives have a fitted effect of over 50% in size)
Outline: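 Test chemicals and DMSO controls were pin-transferred onto C3RL4 cells a day after seeding; retinol (1 uM final) followed at once. Luminescent reporter output was quantified after 6 hr of co-incubation and 30 min with detection reagent.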

[13] = qHTS assay to identify small molecule agonists of the retinoic acid receptor (RAR) signaling pathway (AID 1159553)
Outline: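 Activation of retinol signaling was monitored via a RARE luciferase reporter in C3RL4 cells. After 6 hr compound treatment at 37 C, detection reagent was added for 30 min at room temperature before luminescence reading.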

[14] = qHTS assay to identify small molecule antagonists of the estrogen related receptor (ERR) signaling pathway from Tox21 library - cell viability counter screen (AID 1224834); further: nearly all actives have a fitted effect of over 30% in size
Outline: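 CellTiter-Fluor fluorescence measured; ERR cells; 17.5 h compound incubation at 37 C; 30 min reagent step.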

[15] = molecular target: Luciferin 4-monooxygenase (Photinus pyralis) (UniProt P08659); test: qHTS assay to identify small molecule inhibitors of firefly luciferase (AID 1224835); further: series mostly up to about 120 µM; nearly all actives have a fitted effect of over 25% in size
Outline: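 Quantitative HTS format; KM concentrations of both substrates. Purified P. pyralis FLuc activity quantified from luminescence images.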

[16] = qHTS assay to identify small molecule antagonists of the constitutive androstane receptor (CAR) signaling pathway - cell viability counter screen (AID 1224837); further: series mostly up to about 92 µM; nearly all actives have a fitted effect of over 45% in size
Outline: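 Using CellTiter-Fluor, viability is scored in HepG2 cells stably carrying hCAR and a 2.2kb CYP2B6 reporter after 23 hr compound exposure across 15 concentrations, with CITCO present at 50 nM.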

[17] = molecular target: Nuclear receptor subfamily 1 group I member 3 (Homo sapiens) (UniProt Q14994); test: qHTS assay to identify small molecule antagonists of the constitutive androstane receptor (CAR) signaling pathway (AID 1224838);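 further: HepG2 cells stably expressing hCAR with CYP2B6 luciferase reporter stimulated by CITCO; nearly all actives have a fitted effect of over 40% in size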
Outline: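 Reporter luminescence was quantified after 24 h exposure of hCAR/CYP2B6-2.2kb double-stable HepG2 cells to compounds at 15 concentrations in the presence of 50 nM CITCO final.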

[18] = molecular target: Nuclear receptor subfamily 1 group I member 3 (Homo sapiens) (UniProt Q14994); test: qHTS assay to identify small molecule agonists of the constitutive androstane receptor (CAR) signaling pathway (AID 1224839);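 further: HepG2 cells stably carrying human CAR and a CYP2B6 luciferase reporter; series mostly up to about 92 µM; nearly all actives have a fitted effect of over 15% in size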
Outline: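 Compounds tested at 15 concentrations on HepG2 cells stably harbouring hCAR and CYP2B6-2.2kb reporter constructs, co-treated with PK11195 (0.75 uM final), 24 h at 37 C; luminescent reporter signal quantified.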

[19] = qHTS assay to identify small molecule antagonists of the vitamin D receptor (VDR) signaling pathway - cell viability counter screen (AID 743225); further: nearly all actives have a fitted effect of over 50% in size
Outline: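 Compounds were pinned onto VDR-bla HEK 293T cells together with 1-alpha,25-dihydroxyvitamin D3 at 3 nM final. After 16 h at 37C and 5% CO2 plus the reporter readout, cell viability was measured by CellTiter-Glo luminescence (30 min, room temperature).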

[20] = qHTS assay to identify small molecule agonists of the constitutive androstane receptor (CAR) signaling pathway - cell viability counter screen (AID 1224836); further: series mostly up to about 92 µM; nearly all actives have a fitted effect of over 45% in size
Outline: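 23 h treatment, 37 C, 5% CO2. Cell line: HepG2 stably expressing hCAR with a CYP2B6-2.2kb construct. Co-treatment: PK11195, 0.75 uM final. Read-out: CellTiter-Fluor fluorescence intensity.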

Measured: Potency

Retinoic acid receptor RXR-alpha (Homo sapiens), sequence (P19793 whole entry, looked up): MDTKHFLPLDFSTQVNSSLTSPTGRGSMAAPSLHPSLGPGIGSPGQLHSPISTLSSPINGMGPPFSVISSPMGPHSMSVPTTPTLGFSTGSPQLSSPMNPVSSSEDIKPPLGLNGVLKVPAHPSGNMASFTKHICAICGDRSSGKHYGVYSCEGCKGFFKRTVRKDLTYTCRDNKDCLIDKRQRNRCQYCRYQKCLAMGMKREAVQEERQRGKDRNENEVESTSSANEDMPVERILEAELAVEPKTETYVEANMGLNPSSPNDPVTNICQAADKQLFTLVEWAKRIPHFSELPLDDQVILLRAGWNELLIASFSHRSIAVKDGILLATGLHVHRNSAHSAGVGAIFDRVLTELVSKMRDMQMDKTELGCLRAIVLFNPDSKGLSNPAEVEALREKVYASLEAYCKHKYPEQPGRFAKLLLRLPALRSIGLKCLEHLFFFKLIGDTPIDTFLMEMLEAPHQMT
Nuclear receptor subfamily 1 group I member 3 (Homo sapiens), sequence (Q14994 whole entry, looked up): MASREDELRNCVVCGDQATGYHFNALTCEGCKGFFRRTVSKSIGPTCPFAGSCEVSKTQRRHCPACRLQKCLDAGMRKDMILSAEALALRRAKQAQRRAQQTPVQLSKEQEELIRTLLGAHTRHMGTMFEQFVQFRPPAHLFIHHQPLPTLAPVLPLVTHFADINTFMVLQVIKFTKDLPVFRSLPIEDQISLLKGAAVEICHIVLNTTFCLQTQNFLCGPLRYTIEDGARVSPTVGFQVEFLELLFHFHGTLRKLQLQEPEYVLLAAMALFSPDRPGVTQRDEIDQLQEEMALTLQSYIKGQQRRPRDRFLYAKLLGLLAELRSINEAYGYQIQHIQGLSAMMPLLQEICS
Luciferin 4-monooxygenase (Photinus pyralis), sequence (P08659 whole entry, looked up): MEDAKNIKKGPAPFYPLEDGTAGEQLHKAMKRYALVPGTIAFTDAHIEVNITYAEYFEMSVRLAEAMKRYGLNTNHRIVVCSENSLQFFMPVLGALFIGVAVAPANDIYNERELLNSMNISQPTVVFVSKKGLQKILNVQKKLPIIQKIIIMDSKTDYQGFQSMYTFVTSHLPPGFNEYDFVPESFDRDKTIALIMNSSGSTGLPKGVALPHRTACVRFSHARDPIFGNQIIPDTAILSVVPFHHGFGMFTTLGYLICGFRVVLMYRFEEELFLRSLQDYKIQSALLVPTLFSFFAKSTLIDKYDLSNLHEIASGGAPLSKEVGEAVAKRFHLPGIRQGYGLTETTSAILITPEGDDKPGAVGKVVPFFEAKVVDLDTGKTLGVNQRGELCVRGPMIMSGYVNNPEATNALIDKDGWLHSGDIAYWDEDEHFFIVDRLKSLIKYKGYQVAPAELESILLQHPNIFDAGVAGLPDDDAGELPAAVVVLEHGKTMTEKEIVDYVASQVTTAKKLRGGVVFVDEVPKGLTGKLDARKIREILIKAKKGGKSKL

Cc1ccc(C(=O)O)cc1[N+](=O)[O-]
not listed: [19] | [20]
inactive: all other assays above

CSc1cnccn1
not listed: [20]
inactive: all other assays above

COc1cc2c(cc1OC)C(=O)C(CC1CCN(Cc3ccccc3)CC1)C2 (stereo unspecified)
not listed: [18] | [19] | [20]
inactive: all other assays above

CN(C)CCOC(=O)C(c1ccccc1)C1(O)CCCC1 (stereo unspecified)
not listed: [18]
inactive: all other assays above

COc1ccc(CCO)cc1
not listed: [19] | [20]
inactive: all other assays above

CCCC(CC)c1ccccc1 (stereo unspecified)
not listed: [19] | [20]
inactive: all other assays above

CC1OCCC1=O (stereo unspecified)
not listed: [20]
inactive: all other assays above

C=CCCCCCCCCC(=O)OCCCC
not listed: [20]
inactive: all other assays above

C=CC(=O)CCCCC
not listed: [12] | [13] | [19]
inactive: all other assays above

CC(=O)CCc1ccc(OC(C)=O)cc1
not listed: [20]
inactive: all other assays above

O=C(CN1CCNCC1)NC1CCCCC1
not listed: [20]
inactive: all other assays above

CC1c2ccccc2CN1NC(=O)c1ccc(Cl)c(S(N)(=O)=O)c1 (stereo unspecified)
not listed: [20]
inactive: all other assays above

COc1ccc2c(c1)c1c3n2CCN(C)C3=NCC1
not listed: [19] | [20]
inactive: all other assays above

C/C(=C1\CCOC(=O)S1)N(C=O)Cc1cnc(C)nc1N
not listed: [7] | [19]
inactive: all other assays above

CCCCOC(=O)C(C)O (stereo unspecified)
not listed: [7]
inactive: all other assays above
